{
  "source": "PubChem BioAssay AID602449",
  "about": "(Sanford-Burnham Center for Chemical Genomics, 2012)",
  "note": "About 5,000 (1.4%) of roughly 360,000 compounds were called active. What follows is part of a selection rich in actives, with near analogues and random picks from the rest. A number with no mark means an inactive call.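 The calls were made as follows: active = inhibition of 50% or more, scaled per plate between neutral and stimulator controls; inactive = the rest.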",
  "data": [
    {"assay": "mitochondrial permeability transition pore inhibitors, primary screen, biochemical, isolated mouse mitochondria, absorbance (AID 602449);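 also: 0% = DMSO wells given calcium and 100% = 1 mM EGTA wells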", "details": "Ca2+ swelling absorbance, 30 min, at 10 µM, active compounds read high", "values": [
      {"smiles": "Cc1c(C(=O)NCCN2C(=O)S/C(=C\\c3cccs3)C2=O)cccc1[N+](=O)[O-]", "inhibition": "1.1%"},
      {"smiles": "CCc1nc2c(OCc3ccccc3)cccn2c1N(C)C(=O)c1ccco1", "inhibition": "0%"},
      {"smiles": "COc1ccc(S(=O)(=O)N2CCCCC2)cc1C(=O)NC1CCS(=O)(=O)C1", "note": "(centres undefined)", "inhibition": "0.2%"},
      {"smiles": "CCc1nc2c(OCc3ccc(C(F)(F)F)cc3)cccn2c1N(C)C(=O)CC(C)C", "inhibition": "0.1%"},
      {"smiles": "COc1ccc(C(C)(O)c2nc(-c3cc(F)cc(F)c3)cs2)cc1", "note": "(centres undefined)", "inhibition": "1.2%"},
      {"smiles": "CN1CCN(CCNC(=O)Nc2ccc([N+](=O)[O-])cc2)CC1", "inhibition": "93.8% (active)"},
      {"smiles": "O=C(O)CSC(NC(=O)c1cccnc1)(C(F)(F)F)C(F)(F)F", "inhibition": "-1.1%"},
      {"smiles": "O=C(NC1CCN(Cc2ccccc2)CC1)c1cc(Br)c(Br)[nH]1", "inhibition": "66.2% (active)"},
      {"smiles": "COc1ccc(Cn2c(=O)sc3ccccc32)cc1OC", "inhibition": "72.6% (active)"},
      {"smiles": "O=C(c1cc(COc2c(F)cccc2F)on1)N1CCSCC1", "inhibition": "2%"},
      {"smiles": "CS(=O)(=O)N(CC(=O)Nc1ccc(Cl)c(Cl)c1)C1CCCCC1", "inhibition": "61.3% (active)"},
      {"smiles": "CCCCN(C(=O)/C=C/c1ccco1)c1c(N)n(CC(C)C)c(=O)[nH]c1=O", "inhibition": "0%"},
      {"smiles": "O=C(N/N=C/c1ccc(O)c(O)c1)C1c2ccccc2Oc2ccccc21", "inhibition": "104% (active)"},
      {"smiles": "COC(=O)[C@@]12C[C@@H](CC(=O)NCCCCc3ccccc3)C(=O)N(Cc3ccccc3)C1=CCC(C)(C)C2", "inhibition": "-0.7%"},
      {"smiles": "CCC(C)NC(=O)c1nn(C)c(=O)c2ccccc12", "note": "(centres undefined)", "inhibition": "-0.2%"},
      {"smiles": "O=C(OCC(=O)N1CCCCCC1)c1cccc(Cl)c1Cl", "inhibition": "3.6%"},
      {"smiles": "Cc1nc(Nc2ccccc2C)c2cnn(C)c2n1", "inhibition": "-0.2%"},
      {"smiles": "O=C(O)c1cc(S(=O)(=O)N(Cc2ccccc2)c2cccc(C(F)(F)F)c2)ccc1Cl", "inhibition": "0.9%"},
      {"smiles": "COc1ccc(Sc2ccc(NC(=O)c3cccc(Cl)c3)cc2C#N)cc1", "inhibition": "80.5% (active)"},
      {"smiles": "CCCc1ccc(OCCNC(=O)c2ccccc2Br)cc1", "inhibition": "0.4%"},
      {"smiles": "S=C(NCc1cccs1)Nc1ccc(Cl)cc1", "inhibition": "23.7%"},
      {"smiles": "COc1ccc(/C=C2/SC(=O)N(CCCCCC(=O)Nc3ccccc3C(=O)O)C2=S)cc1", "inhibition": "60% (active)"},
      {"smiles": "O=C1N=C2SCCN2/C1=C\\c1c(Cl)cccc1Cl", "inhibition": "-0.2%"},
      {"smiles": "COc1ccc(Cl)cc1NC(=O)COC(=O)C(CC(C)C)N1C(=O)C2CC=CCC2C1=O", "note": "(centres undefined)", "inhibition": "1.6%"},
      {"smiles": "O=C(c1ccc(Cl)cc1)c1ccc(OCC(O)CN2CCCCC2)cc1", "note": "(centres undefined)", "inhibition": "96.3% (active)"},
      {"smiles": "O=C(OC(C(=O)NC1CCCC1)c1ccc(F)cc1)c1ccno1", "note": "(centres undefined)", "inhibition": "-3.3%"},
      {"smiles": "Cc1cc(OCCCC(=O)Nc2cc(S(=O)(=O)N3CCOCC3)ccc2N2CCOCC2)ccc1Cl", "inhibition": "0.2%"},
      {"smiles": "Cc1ccc(-c2nc(-c3cccnc3)sc2CC(=O)Nc2ccc(C)c(Cl)c2)cc1", "inhibition": "93.3% (active)"},
      {"smiles": "CS(=O)(=O)c1sc(C(=O)NC(=S)Nc2ccc(OC(F)(F)F)cc2)c2c1C=CCC2", "inhibition": "53.1% (active)"},
      {"smiles": "COc1ccc(NC(=O)CN(C)S(=O)(=O)c2ccccc2)cc1OC", "inhibition": "-0.5%"},
      {"smiles": "CC(C)Oc1ccc(C(=O)Nc2cc(=O)n(C)c(=O)n2C)cc1", "inhibition": "-1.9%"},
      {"smiles": "OC(COc1ccc(CN2CCSCC2)cc1)CN1CCCCC1", "note": "(centres undefined)", "inhibition": "1.1%"},
      {"smiles": "O=C(CCC(=O)N1CCCC1)Nc1ccc([N+](=O)[O-])cc1", "inhibition": "-1.4%"},
      {"smiles": "COc1ccc(/C=C2/S/C(=N/N=C3\\CC4CCC3(C)C4(C)C)NC2=O)cc1", "note": "(centres undefined)", "inhibition": "-1.3%"},
      {"smiles": "CCc1nc2c(OCc3ccc(Cl)cc3Cl)cccn2c1N(C)C(=O)C(C)C", "inhibition": "-3.5%"},
      {"smiles": "Cc1cc(F)ccc1N1CCC(N2CCN(C)C(CCO)C2)CC1", "note": "(centres undefined)", "inhibition": "0%"},
      {"smiles": "COc1ccccc1C(=O)NC(=S)Nc1ccccc1N1CCCCC1", "inhibition": "1.3%"},
      {"smiles": "CCCOCC(O)CC(CC)C(=O)NNC(=S)Nc1ccccc1", "note": "(centres undefined)", "inhibition": "1.7%"},
      {"smiles": "COc1ccc(CC(=O)Nc2ccccc2NC(=O)c2ccco2)cc1OC", "inhibition": "2.5%"},
      {"smiles": "COC(=O)[C@@]12C[C@@H](CC(=O)NCCCCc3ccccc3)C(=O)N(CCc3ccc(OC)c(OC)c3)C1=CCC(C)(C)C2", "inhibition": "-2.6%"},
      {"smiles": "O=C(CCCOc1ccccc1)Nc1cccc(C(=O)O)c1", "inhibition": "0.4%"},
      {"smiles": "CCOC(=O)CSc1nc(C)c(Oc2ccc(Cl)cc2Cl)c(=O)[nH]1", "inhibition": "2.7%"},
      {"smiles": "CCOC(=O)c1sc2nc(C)nc(SCC(N)=O)c2c1C", "inhibition": "0.2%"},
      {"smiles": "COc1cc(OC)cc(C(=O)NC(=S)N2CCN(c3ccc(C(F)(F)F)cc3[N+](=O)[O-])CC2)c1", "inhibition": "0.6%"},
      {"smiles": "COc1ccc(OCCNS(=O)(=O)Cc2ccccc2)cc1", "inhibition": "0.9%"},
      {"smiles": "CCCCn1c(N)c(N(CCC(C)C)C(=O)c2ccc([N+](=O)[O-])o2)c(=O)[nH]c1=O", "inhibition": "-0.3%"},
      {"smiles": "O=S(=O)(Nc1cccc(-c2ccc(N3CCOCC3)nn2)c1)c1ccc(Cl)c(Cl)c1", "inhibition": "-0.6%"},
      {"smiles": "CN(c1ccccc1)S(=O)(=O)c1cccc(NC(=O)Cc2ccc(Cl)cc2)c1", "inhibition": "61.7% (active)"},
      {"smiles": "Cc1nn(C)cc1C(=O)NNC(=S)Nc1ccc(Cl)cc1", "inhibition": "1.7%"},
      {"smiles": "COC(=O)Nc1ncc(CN2C(=O)c3ccccc3C2=O)s1", "inhibition": "-1.2%"},
      {"smiles": "Fc1cc(F)c2nc(Nc3nc4c(F)cccc4s3)sc2c1", "inhibition": "94.3% (active)"},
      {"smiles": "CCC(C)NC(=O)CN(C1CCCCC1)S(C)(=O)=O", "note": "(centres undefined)", "inhibition": "-1.2%"},
      {"smiles": "COc1ccc(NC(=O)NCCN2CCN(c3ccc(C)cc3)CC2)c(Cl)c1", "inhibition": "0.3%"},
      {"smiles": "N#Cc1c(-c2cccs2)nc(SCC(=O)c2ccc(Br)cc2)[nH]c1=O", "inhibition": "53.9% (active)"},
      {"smiles": "CC(C)=CC(=O)Nc1nnc(-c2ccc(F)cc2)s1", "inhibition": "-0.8%"},
      {"smiles": "Cc1cc(Cl)c(S(=O)(=O)NCCC(=O)O)cc1OCC(N)=O", "inhibition": "-1.7%"},
      {"smiles": "CCOC(=O)c1ccc(NC(=S)N2CCCC2)cc1", "inhibition": "-9.2%"},
      {"smiles": "Cc1cc(C(=O)O)c(S(C)(=O)=O)s1", "inhibition": "0%"},
      {"smiles": "COc1cc(C(=O)Nc2oc(-c3ccccc3)c(-c3ccccc3)c2C#N)cc(OC)c1OC", "inhibition": "61.1% (active)"},
      {"smiles": "CC1(C)CC(=O)c2cc(OCC(=O)NCC3CCCO3)ccc2O1", "note": "(centres undefined)", "inhibition": "-1.4%"},
      {"smiles": "O=[N+]([O-])c1c(NCCO)cc(Sc2nc3ccccc3s2)c2nonc12", "inhibition": "4.8%"},
      {"smiles": "COc1cc(C)c(Cl)cc1S(=O)(=O)n1ccnc1", "inhibition": "0.5%"},
      {"smiles": "COc1cccc(-c2cnc(OC(C)(C)C)nc2OC(C)(C)C)c1", "inhibition": "-0.3%"},
      {"smiles": "Cc1cc(C)c(C#N)c(SCC(=O)N(CC(C)C)C2CCS(=O)(=O)C2)n1", "note": "(centres undefined)", "inhibition": "-1.7%"}
    ]}
  ]
}
